Source: PubChem BioAssay
This is a sample that favours compounds with a hit; in the whole collection about 2.9% have one here.
PvdQ acylase – blocks Pseudomonas aeruginosa PvdQ acylase activity; purified PvdQ acylase, fluorescence plate reader; inhibition, % at 10 µM; 340,000 tested, 0.063% active; AID 488965; in the data active = inhibition above about 30%, passing the limit was not always enough; inconclusive = no clear call, values can overlap the other calls;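 also: 0% = vehicle neutral wells and 100% = reference inhibitor wells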
esBAF inh – inhibitors of esBAF chromatin remodeling in mouse ES cells; Bmi1-luciferase knock-in reporter, 24 h; 100% = twice the neutral-well signal; reporter increase, % at 12.5 µM; 350,000 tested, 2% active; AID 602393; in the data active = activation above about 40%; inconclusive = no clear call, values can overlap the other calls;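 also: 0% = median of the plate's neutral control wells and 100% = double that signal; a rise in the Bmi1 reporter signal indicates esBAF inhibition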
MITF TRPM1 HTS – increases MITF-driven TRPM1 promoter luciferase signal; SK-MEL-5 TRPM1-promoter luciferase, 24 h; % of positive control, neutral wells = 0; activation, % at 12.5 µM; 300,000 tested, 0.75% active; AID 588334;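 active = mean activation of at least 80% with every replicate also reaching 80%; inconclusive = mean reaches 80% but some replicate falls short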;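 also: 0% = neutral control wells and 100% = parthenolide positive control wells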
Vif inh – blocks HIV Vif function. HEK293T cells, Vif self-association by quenched fluorescence, imaging, 24 h. inhibition, % at 7.49 µM. 340,000 tested, 0.35% active. AID 602346; in the data active = inhibition above about 50%, passing the limit was not always enough; inconclusive = no clear call, values can overlap the other calls; inactive = below about 31%
Wnt bcat act – Wnt/beta-catenin pathway activation; Wnt/beta-catenin reporter cell assay, activator, plate reader; activation, % at 9.35 µM; 300,000 tested, 1.2% active; in the data active = activation above about 30%, passing the limit was not always enough; inconclusive = no clear call, values can overlap the other calls;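 also: 0% = neutral control wells and 100% = positive control wells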
Glyco luc inh – blocks N-linked glycosylation in D54 reporter cells; D54 ERlucT glycosylation luciferase reporter, 24 h; percent of 100 nM tunicamycin response; reporter increase, % at 12.5 µM; 360,000 tested, 0.23% active; AID 588692;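 active = mean luciferase reporter signal, scaled so untreated is 0 and the glycosylation-blocking control 100, at or above a set limit in every replicate; inconclusive = mean reaches the limit but not every replicate does; inactive = mean below the limit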;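 also: luciferase carries N-glycosylation sites so blocking glycosylation raises the light; 0% = median of neutral control wells and 100% = median of 100 nM tunicamycin wells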
The depositor's hits bear a star.

Results for Cn1c2ccccc2c(=O)c2cc(C#CC3(O)CCCCC3)ccc21 ?
PvdQ acylase: 6.1; esBAF inh: -62.9; MITF TRPM1 HTS: -24.6; Vif inh: 23.9; Wnt bcat act: -11.5; Glyco luc inh: -16.6

How did O=C(Nc1ccc2c(c1)OCO2)N[C@@H]1CC[C@H](CC(=O)N2CCN(c3ccccc3)CC2)O[C@H]1CO do in these assays?
esBAF inh: 4.3

Results for CCCNC(=O)C[C@@H]1C[C@@H]2c3cc(NC(=O)c4cccnc4)ccc3O[C@@H]2[C@H](CO)O1 ?
esBAF inh: 0.7

How did O=C(Nc1ccc(Cl)cc1Cl)c1ccc2c(c1)OCCO2 do in these assays?
PvdQ acylase: -2.4; esBAF inh: -5.2; MITF TRPM1 HTS: 50.0; Vif inh: -2.7; Wnt bcat act: 51.8*; Glyco luc inh: -13.8

How did Cc1ccsc1C(=O)Nc1nnc(-c2ccco2)o1 do in these assays?
PvdQ acylase: -4.8; esBAF inh: 42.7*; Vif inh: 2.0; Glyco luc inh: 1.3

What do the screens show for `COc1ccc(CN(C)C[C@@H]2Oc3ccc(NS(=O)(=O)c4ccc(F)cc4)cc3CC(=O)N([C@@H](C)CO)C[C@H]2C)cc1`?
esBAF inh: 2.7

Results for Nc1ccc2nc(-c3cccs3)[nH]c2c1 ?
PvdQ acylase: -9.6; esBAF inh: 44.2*; MITF TRPM1 HTS: 58.5; Vif inh: 1.2; Wnt bcat act: 13.5; Glyco luc inh: -3.9

Results for O=C(Nc1ccc(Cl)cc1)c1ccco1 ?
PvdQ acylase: -6.5; esBAF inh: 36.7; MITF TRPM1 HTS: 45.2; Vif inh: 11.1; Wnt bcat act: 45.4*; Glyco luc inh: 1.0

Results for CC(=O)NC1C(c2nc3ccccc3s2)=C(c2ccccc2)C(=O)N1c1ccc(C)cc1 (stereo not given) ?
PvdQ acylase: 5.8; esBAF inh: 21.2; Vif inh: -10.4; Wnt bcat act: 32.5*; Glyco luc inh: 0.9

How did Cc1oc(-c2ccc(Cl)cc2)nc1CS(=O)CC(=O)NCc1ccc2c(c1)OCO2 (stereo not given) do in these assays?
PvdQ acylase: -4.8; esBAF inh: -1.9; MITF TRPM1 HTS: -13.9; Vif inh: -1.4; Wnt bcat act: 0.8; Glyco luc inh: 2.9

What do the screens show for `C[C@@H]1CN([C@@H](C)CO)C(=O)c2c(c3ccccc3n2C)-c2ccccc2CO[C@@H]1CN(C)C(=O)c1ccccc1`?
esBAF inh: -2.2

What do the screens show for `COc1ccccc1C(=O)N=c1sc2c(C)ccc(OC)c2n1C`?
PvdQ acylase: 4.2; esBAF inh: 38.1; MITF TRPM1 HTS: inconclusive; Vif inh: 1.2; Wnt bcat act: 23.1; Glyco luc inh: 2.0

What do the screens show for `Cn1nccc1-c1ccc(C(=O)Nc2cccc(NS(C)(=O)=O)c2)c2occc12`?
esBAF inh: 46.0*; Vif inh: -5.2; Wnt bcat act: 3.7; Glyco luc inh: 3.2

Results for COc1ccccc1C1CCN(c2ccc([N+](=O)[O-])c(OC)c2)CC1 ?
PvdQ acylase: 0.2; esBAF inh: 55.0*; MITF TRPM1 HTS: 34.5; Vif inh: 1.0; Wnt bcat act: 1.9; Glyco luc inh: -0.3

What do the screens show for `O=C(CSc1nnc(C2CC2)n1C1CC1)c1ccc(Br)s1`?
PvdQ acylase: -17.7; esBAF inh: 56.4*; MITF TRPM1 HTS: 71.2; Vif inh: 0.6; Wnt bcat act: 32.6*; Glyco luc inh: 0.4

How did CC(=O)Nc1nc(C)cs1 do in these assays?
PvdQ acylase: 9.3; esBAF inh: 5.9; MITF TRPM1 HTS: -5.2; Vif inh: 5.9; Wnt bcat act: 0.2; Glyco luc inh: 2.0

What do the screens show for `COC(=O)Cn1ncc2c(C)n(Cc3ccccc3)c(C)c2c1=O`?
PvdQ acylase: -5.6; esBAF inh: 52.2*; MITF TRPM1 HTS: 37.8; Vif inh: -2.6; Wnt bcat act: 11.1; Glyco luc inh: 0.8

What do the screens show for `C[C@H](CO)N1C[C@H](C)[C@H](CN(C)S(=O)(=O)c2cn(C)cn2)Oc2ccc(NC(=O)Nc3cccc4ccccc34)cc2CC1=O`?
esBAF inh: 6.2

How did CC=Cc1ccc2n(c1=O)C[C@H]1[C@H](CO)[C@@H](C(=O)NCC)N(C(=O)c3cccnc3)[C@@H]21 (mixture of isomers) do in these assays?
esBAF inh: -1.2

What do the screens show for `CNC(=O)C[C@@H]1CC[C@@H]2[C@H](COc3ccc(NC(=O)Nc4cc(C)cc(C)c4)cc3C(=O)N2C)O1`?
esBAF inh: -3.4

What do the screens show for `O=C(/C=C1\NCC2c3ccccc3CCN2C1=O)c1ccccc1` (stereo not given)?
PvdQ acylase: 5.7; esBAF inh: 48.8*; Vif inh: 0.0; Glyco luc inh: -0.1

What do the screens show for `C[C@H](CO)N1C[C@H](C)[C@H](CN(C)CC2CC2)Oc2ccc(NC(=O)CCC(F)(F)F)cc2CC1=O`?
esBAF inh: 2.7

Results for Cc1ccc(-n2nnc(-c3nccn3C)n2)cc1 ?
PvdQ acylase: -9.7; esBAF inh: -58.3; MITF TRPM1 HTS: -2.2; Vif inh: -4.3; Wnt bcat act: 6.3; Glyco luc inh: -18.7

What do the screens show for `COc1ccc(Br)c(C(=O)OCc2cc(=O)oc3cc(C)ccc23)c1`?
PvdQ acylase: 0.8; esBAF inh: 23.7; MITF TRPM1 HTS: 61.8; Vif inh: -2.8; Wnt bcat act: -3.6; Glyco luc inh: -0.8

What do the screens show for `CCCCN1C(=O)/C(=C/C=C2\SCCN2C)SC1=S`?
PvdQ acylase: -1.2; MITF TRPM1 HTS: 91.6*; Vif inh: 16.9; Wnt bcat act: 11.4; Glyco luc inh: 0.9

What do the screens show for `CCCC(=O)N1CCN(c2nc3ccccc3s2)CC1`?
PvdQ acylase: 4.0; esBAF inh: -3.6; MITF TRPM1 HTS: 96.5*; Vif inh: -3.8; Wnt bcat act: 0.4; Glyco luc inh: -8.1

How did O=C(NC1CCCCCC1)c1cc2c(=O)n3ccccc3nc2s1 do in these assays?
PvdQ acylase: -26.7; esBAF inh: 45.0*; MITF TRPM1 HTS: 90.7*; Vif inh: -6.0; Wnt bcat act: 11.1; Glyco luc inh: 2.2

Results for C[C@H]1CCCCO[C@H](CN(C)Cc2ccc3c(c2)OCO3)[C@@H](C)CN([C@@H](C)CO)C(=O)c2cc(NS(=O)(=O)c3ccc(Cl)cc3)ccc2O1 ?
esBAF inh: 1.0

How did CCCC(=O)Nc1ccc2c(c1)OC[C@@H](C)N(C(=O)CN(C)C)C[C@H](C)[C@@H](OC)CN(C)C2=O do in these assays?
esBAF inh: -1.5

What do the screens show for `CCOC(=O)N1CCC2(CC1)C(C#N)=C(N)Oc1n[nH]c(CSc3ccc(C)cc3)c12`?
PvdQ acylase: -4.1; esBAF inh: -3.3; Vif inh: 3.5; Wnt bcat act: 69.8*; Glyco luc inh: 3.9

Results for COCCNC(=O)c1ccc2c(c1)nc(C)n2-c1cccc(Cl)c1 ?
PvdQ acylase: -19.6; esBAF inh: -8.1; MITF TRPM1 HTS: 5.5; Vif inh: -1.3; Wnt bcat act: 3.9; Glyco luc inh: 1.8
